This is a sample that favours compounds with a hit; in the whole collection about 2.8% have one here.
PGE2 EP2 inh: human EP2 receptor antagonists, primary screen, TR-FRET cAMP, C6 glioma cells; Prostaglandin E2 receptor EP2 subtype (Homo sapiens), P43116; C6 glioma cells expressing human EP2; cells stimulated with saturating PGE2; inhibition, % at 25 µM; 260,000 tested, 0.52% active; AID 1422, 2008;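 active means percent inhibition above 40 after rounding to a whole number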;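 further: rat C6 glioma host cells with rolipram phosphodiesterase inhibitor present; the protocol text gives 20 µM as final concentration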
Wee1 degr inh: Wee1 degradation inhibitors, primary screen, cell-based, HeLa, Wee1K328M-luciferase, luminescence. reporter increase, % at 5 µM. 220,000 tested, 1.2% active. Wee1-like protein kinase (Homo sapiens), P30291. HeLa Luc-Wee1K328M stability; 100% = proteasome inhibitor MG132 effect;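 active means activation above the mean of all tested compounds plus 3 SD, set per screening run, cut at about 8.8% in these data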;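 further: cells exposed to compound for 20 h before luminescence read; 0% = DMSO alone and 100% = MG132 at 30 µM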
Target sequence (P30291 whole entry K328M): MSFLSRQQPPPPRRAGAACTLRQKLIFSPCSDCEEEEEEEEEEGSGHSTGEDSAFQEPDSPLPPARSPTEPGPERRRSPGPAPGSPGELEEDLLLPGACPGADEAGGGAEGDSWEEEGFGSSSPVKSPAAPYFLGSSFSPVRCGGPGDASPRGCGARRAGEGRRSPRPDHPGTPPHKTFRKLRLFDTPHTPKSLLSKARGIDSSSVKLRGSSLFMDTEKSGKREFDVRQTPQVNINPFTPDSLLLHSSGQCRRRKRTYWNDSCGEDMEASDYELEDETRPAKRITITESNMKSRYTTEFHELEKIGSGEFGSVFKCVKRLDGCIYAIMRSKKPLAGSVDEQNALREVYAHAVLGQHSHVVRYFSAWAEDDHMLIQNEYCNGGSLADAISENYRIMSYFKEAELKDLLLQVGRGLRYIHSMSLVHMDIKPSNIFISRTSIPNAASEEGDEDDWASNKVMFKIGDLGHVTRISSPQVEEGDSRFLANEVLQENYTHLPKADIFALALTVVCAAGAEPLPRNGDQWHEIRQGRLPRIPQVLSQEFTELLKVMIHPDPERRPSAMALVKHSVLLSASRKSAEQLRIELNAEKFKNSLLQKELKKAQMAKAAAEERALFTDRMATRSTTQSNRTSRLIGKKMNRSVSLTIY
p47phox inh: p47phox/p22phox peptide binding inhibitors, primary screen, biochemical, uHTS, NADPH oxidase regulatory subunit; fluorescence polarization, 2 h; Neutrophil cytosol factor 1 (Homo sapiens), P14598; inhibition, % at 24.7 µM; 220,000 tested, 0.53% active;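 active means inhibition above about 30%, limit read from the data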;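 further: 0% = p47phox with labelled peptide and 100% = labelled peptide alone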
HSV augment: enhancers of HSV replication in host cells, fold increase, host cell viability | maximum fold increase | HSV replication augmentation in cells | 220,000 tested, 0.005% active | AID 1956, 2009; in the data active means maximum fold increase above about 1.5; inconclusive means no clear call, values can overlap the other calls; tested in PC3 cells
Furin inh: human furin inhibitors, primary screen, biochemical, fluorescence intensity. P09958. purified furin, fluorogenic substrate cleavage. inhibition, % at 20 µM or 30 µM. 220,000 tested, 0.061% active; in the data active means inhibition above about 25%
EP2 modulator: EP2 receptor modulators, cAMP readout, primary screen, cell-based, HTRF cAMP, PGE2 stimulation; EP2-expressing cells, cAMP HTRF FRET, PGE2 co-stimulation; 260,000 tested, 0.83% active; induction, % at 25 µM; AID 940, 2007;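 active means compounds whose cAMP rise, as percent of the full-agonist control response, exceeds 60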;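 further: rat C6 glioma line stably carrying human EP2 under a CMV promoter; the protocol text gives 20 µM as final concentration; 100% = response of wells given 1 µM PGE2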
Active calls of the source: *; i = inactive; ? = inconclusive; . = no result given.

SMILES | PGE2 EP2 inh | Wee1 degr inh | p47phox inh | HSV augment | Furin inh | EP2 modulator
COCCNc1c(-c2cc(OC)c(OC)c(OC)c2)nc2cnccn12 | 11.1 | . | . | . | . | -8.6
C=CCn1c(N2CCC(C(=O)NCC(=O)OC)CC2)nc2ccccc21 | 8.9 | . | . | . | . | -56.0
COc1ccc2c(c1)[C@@]1(C)CCC(=O)C[C@H]1CC2 | 6.3 | . | . | . | . | -6.6
CN1CC=C(/C=C/c2ccc(N(C)C)cc2)CC1 | 18.8 | . | . | . | . | -104.1
C/C(CC(=O)N1CCCC1)=N\NC(=O)c1cc2ccccc2cc1O | 10.0 | 12.4* | 4.3 | i | -8.4 | 3.9
COc1ccc(C(=O)Nc2cc(OC)c(NC(=O)c3ccco3)cc2OC)cc1 | 6.1 | -0.7 | 63.4* | i | -10.7 | -34.6
COc1ccc(CC(=O)N2CCNC2=O)cc1 | 1.7 | 29.2* | -12.4 | i | -19.6 | 6.3
CN(C)CN1C(=O)S/C(=C2\C(=O)N(CN(C)C)c3ccccc32)C1=O | 37.3 | . | . | . | . | 7.7
COc1ccc(/C(O)=C2/C(=O)C(=O)N(CCN(C)C)C2c2cccnc2)cc1C (centres undefined) | 12.0 | -1.4 | 2.5 | i | -16.8 | 35.1
Cc1nnc(SCc2ccc(OC(C)C)cc2)n1N | 15.7 | . | . | . | . | -5.8
COc1c(-c2coc3cc4c(cc3c2=O)CC(O)C(C)(C)O4)ccc2c1C=CC(C)(C)O2 (centres undefined) | 91.8* | . | . | . | . | -52.5
CC(=O)c1c(C)[nH]c(C(=O)N2CCCCCC2)c1C | 16.2 | 8.9* | -11.6 | i | -18.1 | 1.0
CN1CCc2c(sc3c2C(=O)NC(c2ccco2)N3)C1 (centres undefined) | 0.4 | -2.9 | -16.6 | i | 13.1 | -7.8
CN(c1ccc(C(=O)N2CCCC2)cc1)S(C)(=O)=O | 13.3 | . | . | . | . | -2.5
CCc1ccc2[nH]c(=O)c(C(c3nnnn3C(C)(C)C)N3CCN(c4ccccc4F)CC3)cc2c1 (centres undefined) | 11.2 | . | . | . | . | 73.7*
C[N@@+]1(Cc2ccc(Cl)c(Cl)c2)CCC[C@@H]1c1ccc[n+](Cc2ccc(Cl)c(Cl)c2)c1 | 50.3* | . | . | . | . | -1.4
CCOC(=O)C1C2C=CC3(CN(CCc4ccccc4)C(=O)C13)O2 (centres undefined) | 10.3 | -1.8 | -4.5 | i | -28.5 | 24.6
CC(C)c1nnc(NC(=O)C(=O)Nc2ccc3c(c2)OCCO3)s1 | 17.0 | . | . | . | . | -25.3
O=C(O)CCC(=O)c1ccc2c(c1)CCCC2 | 6.1 | 15.0* | -8.4 | i | -16.7 | 27.2
CC1CCc2c(nc3ncnn3c2NCc2ccc(F)cc2)C1 (centres undefined) | 10.6 | . | . | . | . | -26.1
CCC1Sc2ccccc2N(CC(=O)NC2CCCCC2)C1=O (centres undefined) | 4.6 | 9.3* | 1.7 | i | -16.7 | 19.8
COc1ccc(NC(=O)N(CCN2CCCC2)Cc2cc3cc4c(cc3[nH]c2=O)OCO4)cc1 | 7.4 | . | . | . | . | -0.1
COc1ccccc1C(=O)NC1CCCCCCC1 | 11.6 | 1.2 | 0.7 | i | -16.7 | 49.4
Cc1cc(I)ccc1NC(=O)CSc1nnc(-c2ccc(Cl)cc2)o1 | 18.8 | . | . | . | . | -9.9
Cc1ccc(NC(=O)c2ccc(S(=O)(=O)NCC3CCCO3)cc2)cc1 (centres undefined) | 8.8 | -1.9 | -8.8 | i | -14.5 | 21.7
SMILES | PGE2 EP2 inh | Wee1 degr inh | p47phox inh | HSV augment | Furin inh | EP2 modulator
CC(C)(C)NC(=O)Cn1cc(C(=O)C(C)(C)C)c2ccccc21 | 10.8 | . | . | . | . | -49.9
O=C(c1ccc2c(c1)OCCO2)N1CCC[C@H]1Cn1nc(-c2ccccc2)ccc1=O | 4.6 | . | . | . | . | -30.6
CCOc1ccc(/C=C2/SC(=S)N(C(C(=O)O)c3ccccc3)C2=O)cc1OCC (centres undefined) | 10.3 | 17.3* | -20.1 | i | -8.2 | 43.6
N#Cc1ccc(CSC2=NCCN2)cc1 | 5.8 | 9.8* | -0.1 | i | -26.8 | 17.6
O=c1c(C/C=C/c2ccccc2)c(O)ccn1Cc1cccc(Cl)c1 | 7.2 | 10.6* | 0.1 | i | -13.1 | -0.6
CC(=O)Nc1ccc2c(c1)/C(=C/c1ccc([N+](C)(C)C)cc1)c1ccccc1-2 | 47.9* | . | . | . | . | -24.1
Cc1ccc(S(=O)(=O)NCC(=O)OCC(=O)Nc2ccccc2OC(F)F)cc1 | 7.6 | 1.1 | 0.7 | i | -16.9 | -6.5
Cc1nnc(NC(=O)CN(C)C)s1 | 15.2 | . | . | . | . | 22.3
O=C(NCCc1ccccc1)C(=O)NCc1ccncc1 | 9.1 | 2.3 | -11.1 | i | -30.5 | 19.1
COc1cccc(C(=O)CSc2nnc(CNS(=O)(=O)c3ccc(C)cc3)n2C)c1 | 13.8 | 9.7* | -11.3 | i | -22.0 | 0.3
COc1ccc([C@@H](Nc2ccccn2)c2cc(C(C)(C)C)cc(C(C)(C)C)c2O)cc1 | 45.9* | . | . | . | . | 36.2
CCCSc1nc2c(c(=O)[nH]c(=O)n2C)n1Cc1ccc(C)cc1 | 1.8 | 6.2 | 33.3* | i | -22.2 | 56.0
O=C1OCC2=C1C(c1ccc(F)cc1)CC(=O)N2c1ccccc1 (centres undefined) | 5.0 | 8.9* | 1.6 | i | -22.8 | -14.5
COc1cc(C2SCCCCCCCCCCSC(c3ccc(O)c(OC)c3)SCCCCCCCCCCS2)ccc1O (centres undefined) | 41.2* | . | . | . | . | 13.9
CCOC(=O)c1c(NC(=O)COC)sc2c1CCC2 | 3.8 | . | . | . | . | 83.0*
C[C@]1(c2ccccc2)O[C@@H]2C[C@H]3[C@@H]4CCC5=CC(=O)C=C[C@@]5(C)[C@@]4(F)[C@H](O)C[C@]3(C)[C@]2(C(=O)CO)O1 | 51.4* | . | . | . | . | 1.6
O=C(c1ccco1)N1CCC[C@@H]1Cn1nc(-c2cccs2)ccc1=O | 2.4 | . | . | . | . | 10.8
CCc1[nH]nc2c1C(c1ccc(Br)s1)C(C#N)=C(N)O2 (centres undefined) | 44.3* | 0.1 | -25.8 | i | -19.5 | -17.0
COc1ccc(N2CC(C(=O)N/N=C/c3c[nH]c4ccccc34)CC2=O)cc1 (centres undefined) | 6.9 | 3.2 | -4.5 | i | -9.6 | -65.5
COc1ccc(N)c2c1C(=O)c1ccccc1C2=O | 17.4 | -3.9 | -61.9 | i | -14.5 | -19.3
O=C1CC(C(=O)Nc2ccc(C(=O)O)cc2)C2(CCCCC2)O1 (centres undefined) | 8.5 | . | . | . | . | 16.6
COCCN1C(=O)C(O)=C(C(=O)c2ccco2)C1c1ccc(OC)c(OC)c1 (centres undefined) | 18.0 | . | . | . | . | 8.9
